Growth data for eight molecules are collected here from PubChem BioAssay (NCI).

SMILES strings stand for the structures. This is part of a sample that, as a whole, favours compounds with a hit. Of some 83,000 tested, about 20% had one in any assay.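 Percent growth is the endpoint: 0 to 100 indicates growth inhibition (40 means 60% inhibition), 0 means no net growth, and negative values indicate cell death.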 Values without a mark were called inactive. The source made the active and inactive calls. The calls were made as follows: active = growth percent below 10; inactive = the rest.

Among the test systems are SR leukemia; RPMI-8226 leukemia; OVCAR-8 ovarian; OVCAR-5 ovarian; OVCAR-4 ovarian; SK-OV-3 ovarian; IGROV1 ovarian; OVCAR-3 ovarian; HS 578T breast; NCI/ADR-RES ovarian; T-47D breast; MDA-MB-435 melanoma; SW-620 colon; MCF7 breast; HCT-116 colon; HCC-2998 colon; KM12 colon; BT-549 breast.
Common to all, as to test: NCI-60 one-dose screen, 48 h (100 = growth as untreated, 0 = no growth, -100 = all killed)
Common to all, as to conditions: 10 µM unless noted

For the molecule `COc1cc(NCCCCCN=C(N)NC(N)=NC(C)C)c2ncccc2c1`, the growth with SR leukemia was 46.3%; in the assay on RPMI-8226 leukemia, 37.6%; in the assay on OVCAR-8 ovarian, 23.8%; with OVCAR-5 ovarian, 71.5%; in the assay with OVCAR-4 ovarian it was -16.7% (active); in the assay with SK-OV-3 ovarian, 83.3%. Besides, the growth was -13.1% (active) in the assay with IGROV1 ovarian; -39.8% (active) in the assay on OVCAR-3 ovarian; 64% in the assay on HS 578T breast; 99.5% in the assay with NCI/ADR-RES ovarian; 24.6% in the assay on T-47D breast; 69.2% with MDA-MB-435 melanoma. For the same molecule, the growth was 25.2% with SW-620 colon; -91.6% (active) in the assay on MCF7 breast; -4.52% (active) in the assay with HCT-116 colon; 11% with HCC-2998 colon; 3.06% (active) in the assay with KM12 colon.
Consider `COCCCN=C(N)c1ccc(NC(=O)c2ccc(C(=O)Nc3ccc(C(N)=NCCCOC)cc3)cc2)cc1`, for which the growth with SR leukemia is 72.3%; in the assay with RPMI-8226 leukemia, 63.2%; in the assay on OVCAR-8 ovarian it was 106%; in the assay with OVCAR-5 ovarian, 110%; in the assay on OVCAR-4 ovarian, 105%; with SK-OV-3 ovarian it was 115%. Moreover, the growth is 120% with IGROV1 ovarian; 154% in the assay with OVCAR-3 ovarian; 151% in the assay with HS 578T breast; 112% in the assay with NCI/ADR-RES ovarian; 108% in the assay on T-47D breast; 78.6% in the assay with BT-549 breast. In addition, the growth was 106% with SW-620 colon; 109% in the assay with MCF7 breast; 79.7% in the assay with HCT-116 colon; 116% with HCC-2998 colon; 132% in the assay on KM12 colon.
Turning to `COc1cc(/C=N/N(C)C)ccc1O`, the growth in the assay with SR leukemia is 93%; with RPMI-8226 leukemia it was 92.4%; with OVCAR-8 ovarian it was 96.1%; with OVCAR-5 ovarian, 106%; in the assay with OVCAR-4 ovarian, 115%; in the assay on SK-OV-3 ovarian it was 97.1%. For the same molecule, the growth in the assay with IGROV1 ovarian is 104%; with OVCAR-3 ovarian it was 109%; in the assay with HS 578T breast, 87.3%; with NCI/ADR-RES ovarian, 107%; with T-47D breast, 94.4%; in the assay with BT-549 breast it was 105%. The growth was 90.7% with SW-620 colon; 98.4% in the assay on MCF7 breast; 101% with HCT-116 colon; 107% in the assay on HCC-2998 colon; 103% in the assay with KM12 colon.
In the case of `CCCCCCCCCCCCCCCCCCNC(=O)[C@H]1CSC(c2ccc(F)c(OC)c2)N1` (stereo partly specified), the growth in the assay with SR leukemia is -42.1% (active); in the assay with RPMI-8226 leukemia, -49.3% (active); in the assay on OVCAR-8 ovarian, -28.2% (active); in the assay on OVCAR-5 ovarian it was -87.9% (active); in the assay with OVCAR-4 ovarian it was -3.83% (active); with SK-OV-3 ovarian, 10.5%. For the same molecule, the growth in the assay with IGROV1 ovarian is -6.12% (active); in the assay on OVCAR-3 ovarian it was -85.6% (active); in the assay with HS 578T breast, -30.7% (active); in the assay on NCI/ADR-RES ovarian, -42.6% (active); in the assay on T-47D breast, -72.3% (active); in the assay with BT-549 breast it was -75.9% (active). Moreover, the growth is -74.5% (active) in the assay with SW-620 colon; -71.7% (active) in the assay with MCF7 breast; -85.5% (active) in the assay with HCT-116 colon; -91.4% (active) in the assay with HCC-2998 colon; -72.3% (active) in the assay on KM12 colon.
On to `Cc1cc(-c2nc3ccccc3s2)ccc1NC(=O)COc1ccc(Cl)cc1`, for which the growth with SR leukemia was 87.5%; in the assay with RPMI-8226 leukemia, 72.1%; with OVCAR-8 ovarian, 105%; in the assay on OVCAR-5 ovarian, 65.5%; with OVCAR-4 ovarian, 56.5%; in the assay on SK-OV-3 ovarian, 104%. In addition, the growth with IGROV1 ovarian was 31.6%; in the assay on OVCAR-3 ovarian, 120%; with HS 578T breast it was 117%; with NCI/ADR-RES ovarian, 93.3%; in the assay with T-47D breast, 18.9%; in the assay on BT-549 breast, 105%. The growth in the assay on SW-620 colon is 106%; with MCF7 breast, 17.5%; in the assay with HCT-116 colon, 76.7%; in the assay on HCC-2998 colon, 91.8%; in the assay on KM12 colon, 118%.
In the case of `Cc1nc2sc(C(=O)Nc3cccc4c3OCCO4)c(N)c2cc1C(C)O` (stereo unspecified), the growth with SR leukemia was 26.4%; with RPMI-8226 leukemia, 26.5%; with OVCAR-8 ovarian, 49.5%; in the assay on OVCAR-5 ovarian it was 73.7%; in the assay with OVCAR-4 ovarian, 69.4%; with SK-OV-3 ovarian, -11.4% (active). In addition, the growth was 49% with IGROV1 ovarian; 7.73% (active) in the assay on OVCAR-3 ovarian; 33.5% in the assay on HS 578T breast; 31% in the assay with NCI/ADR-RES ovarian; -13.2% (active) with T-47D breast; 56.1% with BT-549 breast. Besides, the growth is 22.4% with SW-620 colon; 11.2% with MCF7 breast; 31.3% with HCT-116 colon; 66.5% with HCC-2998 colon; 20.7% with KM12 colon.
Consider `CCN(CC)CC(O)c1cc(-c2ccc(Cl)cc2)nc2c(C)c(Cl)ccc12` (stereo unspecified), for which the growth is -79.5% (active) with SR leukemia; -32.2% (active) with RPMI-8226 leukemia; -82.7% (active) with OVCAR-8 ovarian; -97.3% (active) with OVCAR-5 ovarian; -26% (active) in the assay with OVCAR-4 ovarian; 29.2% with SK-OV-3 ovarian. Moreover, the growth with IGROV1 ovarian was -84.7% (active); in the assay with OVCAR-3 ovarian, -100% (active); with HS 578T breast, -62.4% (active); with NCI/ADR-RES ovarian it was -84.7% (active); in the assay on T-47D breast, -89.2% (active); in the assay on BT-549 breast, -36.1% (active). The growth with SW-620 colon was -85.8% (active); in the assay on MCF7 breast, -92% (active); with HCT-116 colon, -100% (active); with HCC-2998 colon it was -97.4% (active); in the assay with KM12 colon it was -100% (active).
`CC(=O)Oc1cc2cnc3c4cc(OC(C)=O)c(OC(C)=O)cc4ccc3c2cc1OC(C)=O`: the growth with SR leukemia is -8.28% (active); in the assay with RPMI-8226 leukemia, 12.8%; in the assay on OVCAR-8 ovarian, -22.1% (active); in the assay on OVCAR-5 ovarian, 54.6%; with OVCAR-4 ovarian it was -4.13% (active); with SK-OV-3 ovarian, 26.9%. In addition, the growth in the assay with IGROV1 ovarian is -12.8% (active); with OVCAR-3 ovarian, -3.27% (active); with HS 578T breast it was 28.1%; with NCI/ADR-RES ovarian, 13.3%; in the assay on T-47D breast it was 14.7%; with BT-549 breast, 26.8%. Further, the growth with SW-620 colon is 24.8%; in the assay on MCF7 breast it was 6.96% (active); with HCT-116 colon it was 5.17% (active); in the assay with HCC-2998 colon, 45.7%; in the assay with KM12 colon, 22.8%.
